# From the supplement of paper PMC3842684
# Assays:
# [1] = system: P. falciparum NF54-pfs16-GFP early (I-III) stage gametocytes; experiment: relative % inhibition of viable gametocyte number; higher = more gametocytocidal; conditions: stage: early (I-III) gametocyte, incubation 72 h
# Outline: (§1)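 Viable gametocytes were counted by confocal imaging as elongated GFP objects carrying MitoTracker Red signal above a cut-off, after 72 h of compound exposure (5 or 0.5 µM) at 37°C in 5% CO2 and 5% O2 and overnight staining. The NF54 pfs16-GFP gametocytes had been magnet-isolated at early (I/IIa, day 2) or late (day 8) stage and plated at 10% parasitaemia, 0.1% haematocrit in 384-well poly-D-lysine imaging plates. Relative inhibition was normalised to vehicle and positive-control wells within each plate.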
# [2] = system: P. falciparum NF54-pfs16-GFP late (IV-V) stage gametocytes; experiment: as above; conditions: stage: late (IV-V) gametocyte, incubation 72 h
# Outline: as §1
Structure (SMILES),relative % inhibition ([1]; 0.5 µM) [%],relative % inhibition ([1]; 5 µM) [%],relative % inhibition ([2]; 0.5 µM) [%],relative % inhibition ([2]; 5 µM) [%]
Cc1ccc(OCCCCCCNCCO)c(C)c1,2.04,30.1,-16.2,-15.5
Cc1cc(C)cc(Nc2cc(C)nc3nc(C(F)(F)F)nn23)c1,-6.02,10,-4.65,-1.16
Cc1ccc(C2CC(C(F)(F)F)n3nc(C(=O)N4CCN(C(c5ccccc5)c5ccccc5)CC4)cc3N2)cc1 (stereo not given),3.32,13.2,17.1,-7.7
O=C(Nc1ccc(CN2CCOCC2)cc1)c1ccc(-c2cc(Cl)ccc2Cl)o1,-3.41,20.9,-18.1,21.4
COc1cc(C(=O)Nc2nc3c(cc4c5c(cccc53)CC4)s2)cc(OC)c1OC,5.49,13.9,12.4,5.43
CCCCN(CCCC)S(=O)(=O)c1ccc(NC(=O)c2ccco2)cc1,16.5,7.65,7.52,1
COc1cc2cc(C(=O)Nc3ccccc3)c(N)nc2cc1OC,16.8,99,3.1,-13.4
O=C(NCCCN1CCC(N2CCCCC2)CC1)C1=Cc2cc(Br)ccc2OC1,42.8,102,-12.5,19.4
CC(=O)c1sc(NC(=O)Nc2ccc(C)cc2C)nc1C,30.3,63.7,-2.19,-29.6
CCOc1cc(Cl)c(C(C)NC(=O)c2ccccc2)cc1OCC (stereo not given),15.1,34.5,8.2,38.7
CCOc1cc(Cl)c(C(C)NC(=O)c2cccc(OC)c2)cc1OCC (stereo not given),24.8,60.9,-6.93,41.6
COc1ccc(Br)cc1C1Nc2ccc3ccccc3c2C2=C1C(=O)CC(c1ccccc1)C2 (stereo not given),27.7,70.3,2.99,16.2
CCCCc1ccc(NS(=O)(=O)c2cc3c4c(c2)CCN4C(=O)CC3)cc1,12.3,1.37,0.5,-7.42
O=C(NCc1ccco1)C1CCN(S(=O)(=O)c2ccc(Br)cc2)CC1,-6.48,-2.56,29,51.5
COc1cc(C(=O)Nc2ccc(-c3nc4ccccc4[nH]3)cc2)cc(OC)c1OC,22.1,42.1,20.5,9.54
CCOC(=O)C1(Cc2ccccc2)CCN(Cc2cccc(OC)c2O)CC1,14.7,52.6,-5.97,22.8
C=C(C)CCC(C)N1CCC(N2CCC(C(=O)NCCc3ccccc3)CC2)CC1 (stereo not given),-2.27,49.4,-12.5,-42.7
Cc1cc(NC(=O)C2c3ccccc3C(=O)N(CC(C)C)C2c2cccs2)no1 (stereo not given),37.5,90.8,31.5,36.1

Structure (SMILES),relative % inhibition ([1]; 0.5 µM) [%],relative % inhibition ([1]; 5 µM) [%],relative % inhibition ([2]; 0.5 µM) [%],relative % inhibition ([2]; 5 µM) [%]
Cc1ccc(CN2CCC(C(=O)Nc3ccc(-c4cc5ccccc5[nH]4)cc3)CC2)o1,9.97,90.5,3.47,-13.5
O=C1CC(O)(C(F)(F)C(F)(F)F)Oc2ccccc21 (stereo not given),0.889,0.745,-15.1,4.41
Oc1ccccc1CN1CCN(C(c2ccccc2)c2ccccc2)CC1,13.3,98.5,28.3,78.5
Cc1ccccc1OCCSc1nc2ccc(NC(=O)c3ccccc3)cc2s1,24.2,20.2,2.82,12.9
O=[N+]([O-])c1ccc(C=NNc2nc3ccccc3[nH]2)cc1,26.8,59.1,-1.37,-1.1
CC(Oc1ccc(NC(=O)c2cccs2)cc1)C(=O)c1ccc(Cl)cc1 (stereo not given),10.9,23,16.4,52.1
Clc1ccc2[nH]c3c(NCCCN4CCOCC4)ncnc3c2c1,61.4,97.5,12.4,17.7
COCCNC(=O)c1ccc(OC2CCN(Cc3ccc(F)c(F)c3)CC2)c(Cl)c1,7.61,-0.414,14.2,39.9
COc1ccc(C2NCCc3c2[nH]c2ccccc32)cc1CN1CCN(c2ccc(F)cc2)CC1 (stereo not given),18.2,90,8.16,58
COc1cccc(Nc2nc(NCCO)c3ccccc3n2)c1,0,-12.9,17.4,50.8
COc1ccc(C2C(C(=O)Nc3cccc(OC)c3)c3ccccc3C(=O)N2C2CCCCC2)cc1 (stereo not given),15.6,87.5,5.71,78.2
CCCCCCc1cc2cc(-c3nc4ccccc4[nH]3)c(=Nc3ccccc3C)oc2cc1O,60.1,100,35,52.7
CCOc1ccc(Nc2c3ccccc3nc3ccccc23)cc1,-20.8,84,8.64,20.9
CCn1nc(-c2ccc(C(=O)OC)cc2)nc2c(=O)n(C)c(=O)nc1-2,18.4,36.1,68,76.7
CCOC(=O)c1c(C)n(-c2ccccc2)c2ccc(OC(=O)c3cc(OC)c(OC)c(OC)c3)cc12,17.7,-2.44,-15.1,-2.38
COc1ccc(CCn2c(=N)c(C(=O)NCc3cccnc3)cc3c(=O)n4cccc(C)c4nc32)cc1,45.1,70.9,-7.36,11.2
Cc1cc(=O)oc2c1ccc1oc(C(=O)c3ccccc3)c(C)c12,8.22,5.4,17.2,-4.53
